Assay results reported in PubChem BioAssay (NCI).
This is part of a sample that, as a whole, favours compounds with a hit. Of some 83,000 tested, about 20% had one in any assay.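 Step 1: grow cells in 96-well plates. Step 2: add test compound at a single concentration. Step 3: incubate 48 h. Step 4: record percent growth.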 Values without a mark were called inactive. Calls of active or inactive are those of the source. How the source made its calls: active means growth percent below 10; inactive means the rest.

How the values were obtained:
Assay in all cases: NCI-60 one-dose screen, 48 h (100 = growth as untreated, 0 = no growth, -100 = all killed)
Details in all cases: 10 µM unless noted
HCT-15 colon = tested on: HCT-15 colon
HT29 colon = tested on: HT29 colon
SNB-75 CNS = tested on: SNB-75 CNS
SNB-19 CNS = tested on: SNB-19 CNS
U251 CNS = tested on: U251 CNS
PC-3 prostate = tested on: PC-3 prostate
SK-MEL-5 melanoma = tested on: SK-MEL-5 melanoma
UACC-62 melanoma = tested on: UACC-62 melanoma
LOX IMVI melanoma = tested on: LOX IMVI melanoma
SK-MEL-28 melanoma = tested on: SK-MEL-28 melanoma
SK-MEL-2 melanoma = tested on: SK-MEL-2 melanoma
EKVX NSCLC = tested on: EKVX NSCLC
SN12C renal = tested on: SN12C renal
UO-31 renal = tested on: UO-31 renal
TK-10 renal = tested on: TK-10 renal
CAKI-1 renal = tested on: CAKI-1 renal
A498 renal = tested on: A498 renal
CCRF-CEM leukemia = tested on: CCRF-CEM leukemia
MOLT-4 leukemia = tested on: MOLT-4 leukemia
ACHN renal = tested on: ACHN renal

| SMILES | growth (HCT-15 colon) | growth (HT29 colon) | growth (SNB-75 CNS) | growth (SNB-19 CNS) | growth (U251 CNS) | growth (PC-3 prostate) | growth (SK-MEL-5 melanoma) | growth (UACC-62 melanoma) | growth (LOX IMVI melanoma) | growth (SK-MEL-28 melanoma) | growth (SK-MEL-2 melanoma) | growth (EKVX NSCLC) | growth (SN12C renal) | growth (UO-31 renal) | growth (TK-10 renal) | growth (CAKI-1 renal) | growth (A498 renal) | growth (CCRF-CEM leukemia) | growth (MOLT-4 leukemia) | growth (ACHN renal) |
| --- | --- | --- | --- | --- | --- | --- | --- | --- | --- | --- | --- | --- | --- | --- | --- | --- | --- | --- | --- | --- |
| CCCCC#Cc1c(/C=C(\CCCC)SCC)n(C)c(=O)[nH]c1=O | 89.8% | 92.6% | 90.1% | 107% | 117% | 94.1% | 99% | 90.4% | 96.6% | 118% | 67.1% | 104% | 101% | 90.9% | 104% | 102% | 72% | 95% | 62.1% |  |
| Cc1cccc(Cc2cnc(NC(=O)CCCOc3ccc(Cl)cc3)s2)c1 | 24.6% | 11.6% | 21.3% | 27.6% | 14% | 42.5% | 30.7% | 32.4% | 35.6% | 58.4% | 67.2% | 41.4% | 34.9% | 19% | 38.3% | 27.1% | -2.46% (active) | 16.3% | 40.1% |  |
| COc1cc(C=O)ccc1Oc1ccc([N+](=O)[O-])cc1[N+](=O)[O-] | 108% | 108% | 93.1% | 90.3% | 93.2% | 94.4% | 98.6% | 82.3% | 82% | 107% | 96.9% | 105% | 99.8% | 83.3% | 106% | 107% | 95.2% | 82.9% | 100% | 106% |
| COc1cc(/C=C2\C(=O)N(CCCCn3c4ccccc4c(=O)c4ccccc43)c3ccccc32)cc(OC)c1O | 36.3% | 41.6% | 51.7% | 62.7% | 67.5% | 39.9% | 55.3% | 37.5% | 52.8% |  | 26.5% | 74% | 71.1% | 49.5% | 120% | 52% | 75.5% | 15.9% | 29% | 63.3% |
| COc1cc(-c2[nH]ncc2Nc2ccc(Cl)cc2)cc(OC)c1OC | 59.7% | 74.2% | 59.8% | 74.2% | 68.9% | 59.9% | 43.6% | 40% | 55.8% | 82.1% | 112% | 45.4% | 89.9% | 42.9% | 67.8% | -14.8% (active) | 68.9% | 54.9% | 50.9% |  |
| CSc1nnc(-c2cc3c([nH]c4ccccc43)c(-c3cccc(O)c3)n2)n1-c1ccc(C)cc1 | 23.2% | 8.92% (active) | 30.1% | 54.3% | 29.4% | 25.8% | 13.5% | 40.1% | 29.3% |  | -13.6% (active) | 70.4% | 62.7% | 41.5% | 35.5% | 48.3% | 30.6% | 12.2% | 17.4% | 32.3% |
| Cc1ccc(/C=C/c2c(C(=O)/C=C/c3ccccc3)c(C)nc3ccccc23)cc1 | -24.6% (active) | 0.173% (active) | 29% | 15.7% | -5.93% (active) | 31.3% | 32.3% | 29.2% | -79.4% (active) |  | 2.34% (active) | 46.5% | 36.9% | 18.4% | 29.3% | 22.3% | 59.3% | 5.43% (active) | 6.13% (active) | 8.19% (active) |
| COc1cc2nc3cc([N+](=O)[O-])ccc3c(NCCNCC(C)(C)O)c2cc1OC | 17% | -11.7% (active) | -55.7% (active) | -10.5% (active) | -23.6% (active) | -35.6% (active) | -71.3% (active) | -48.6% (active) | -40.9% (active) | -25.7% (active) | -45.5% (active) | 7.08% (active) | -17.1% (active) | 27.7% | 9.89% (active) | 16.1% | -48.8% (active) | 0.0876% (active) | 5.85% (active) |  |
| C=CCN1C=CC(=O)[C@H](O[Si](C)(C)C(C)(C)C)[C@@H]1/C=C/c1ccccc1 | -70.7% [100 µM] (active) | -73% [100 µM] (active) | -87.9% [100 µM] (active) | -92% [100 µM] (active) | -39.6% [100 µM] (active) | -76.2% [100 µM] (active) | -84.9% [100 µM] (active) | -78.2% [100 µM] (active) | -43.9% [100 µM] (active) |  | -57% [100 µM] (active) | -48% [100 µM] (active) | -74% [100 µM] (active) | -73.4% [100 µM] (active) | -64.6% [100 µM] (active) | -72.5% [100 µM] (active) | -88.8% [100 µM] (active) | -33.8% [100 µM] (active) | -30.4% [100 µM] (active) | -73.1% [100 µM] (active) |
| Cc1cccc(-c2nnc(SCC(=O)Nc3ncc(Cc4ccccc4)s3)n2N2C(=O)CSC2=S)c1 | 78.5% | 81.2% | -7.46% (active) | 54.1% | 34.6% | 57.3% | 75.9% | 20.1% | 23.5% | 51.3% | 75.6% | 73.4% | 19.1% | 72.3% | 47.3% | 23.3% | 64.8% | 76.5% | 87.5% |  |
| CCC(=C(c1ccc(OCCCN(C)C)cc1)c1ccc(OCCCN(C)C)cc1)c1ccc(Cl)cc1 | -83.3% (active) | -74.5% (active) | -96.6% (active) | -88.3% (active) | -83.4% (active) | -66.2% (active) | -96.3% (active) | -80% (active) | -84.3% (active) | -89.8% (active) | -72.1% (active) | -86.8% (active) | -94.1% (active) | -93.6% (active) | -85.2% (active) | -96.1% (active) | -86.3% (active) | -67.9% (active) | -61.9% (active) |  |
| COCCn1cc(-c2csc(-c3cn(C)c4ccc(F)cc34)n2)c2cccnc21 | 27.9% | 35.5% | 76.4% | 82.6% | 65.5% | 46.5% | 72.7% | 79.9% | 25.8% |  | 72% | 59% | 74.5% | 64.2% | 81.5% | 84% | 36.3% | 56% | 56.7% | 78% |
| COC1=CC(=O)C(OC)=C(O)C1=O | 97.7% | 106% | 77% | 101% | 101% | 97.2% | 97.8% | 96.1% | 99.6% |  | 105% | 98.1% | 98.2% | 93.1% | 105% | 93.9% | 106% | 108% | 107% | 98.2% |
